Screening results (PubChem)
Rango-impB inh: prevents formation of the Rango-importin beta complex; Rango CFP/YFP FRET sensor + importin beta, 45 min; actives 0.031% (n = 340,000); Potency, µM (titrated, usually from 92.2 µM); calls by dose curve; note: nearly all actives have a fitted effect of over 15% in size
Target sequence (Q14974 whole entry, looked up): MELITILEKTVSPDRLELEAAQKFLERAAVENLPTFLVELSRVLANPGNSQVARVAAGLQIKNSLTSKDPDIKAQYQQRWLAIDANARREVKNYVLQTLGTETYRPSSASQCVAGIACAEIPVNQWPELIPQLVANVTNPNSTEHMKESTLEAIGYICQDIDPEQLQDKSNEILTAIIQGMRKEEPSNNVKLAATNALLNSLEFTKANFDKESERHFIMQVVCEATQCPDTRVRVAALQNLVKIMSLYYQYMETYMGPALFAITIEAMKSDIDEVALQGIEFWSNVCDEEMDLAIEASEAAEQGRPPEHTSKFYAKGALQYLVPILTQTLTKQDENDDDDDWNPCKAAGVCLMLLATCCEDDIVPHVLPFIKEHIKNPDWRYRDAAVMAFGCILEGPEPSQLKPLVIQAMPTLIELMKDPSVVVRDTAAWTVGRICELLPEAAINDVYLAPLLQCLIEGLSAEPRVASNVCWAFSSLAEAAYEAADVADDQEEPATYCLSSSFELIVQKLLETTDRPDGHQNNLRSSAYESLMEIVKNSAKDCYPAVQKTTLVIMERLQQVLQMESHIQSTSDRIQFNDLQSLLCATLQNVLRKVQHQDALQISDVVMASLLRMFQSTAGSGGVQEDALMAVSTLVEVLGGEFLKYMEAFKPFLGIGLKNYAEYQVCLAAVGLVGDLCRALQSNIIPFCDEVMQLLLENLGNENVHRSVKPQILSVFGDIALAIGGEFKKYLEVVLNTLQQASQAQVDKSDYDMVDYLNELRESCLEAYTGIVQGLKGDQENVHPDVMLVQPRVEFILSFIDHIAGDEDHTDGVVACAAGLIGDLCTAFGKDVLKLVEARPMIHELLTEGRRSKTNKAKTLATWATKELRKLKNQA
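FRET biosensor Rango (snurportin 1 IBB between N-terminal EYFP and C-terminal Cerulean), 50 nM in PBS/1 mM DTT/0.02% Tween-20/0.1% BSA, preincubated 5 min RT with compound; 0.125 microM importin beta added, 45 min RT, CFP/YFP FRET ratio read.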
PLK1 PBD block: blocks phosphopeptide binding to human PLK1 polo-box domain; actives 2.8% (n = 360,000); P53350; Potency, µM, hits mostly inhibitors; Plk1 PBD binding of FITC phosphopeptide, fluorescence polarization; AID 720504; note: series mostly up to about 57 µM; nearly all actives have a fitted effect of over 65% in size
VDR inh: blocks the human vitamin D receptor; P11473; VDR-SRC2-3 peptide fluorescence polarization, 2 h; Potency, µM, actives largely listed as inhibitors; actives 0.93% (n = 400,000)
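Reagent solutions, kept cold and dark, are dispensed first; compounds are then pinned in at 23 nl, plates briefly spun, and incubated 2 h at ambient temperature. Inhibition of VDR–SRC2-3 peptide binding is read by fluorescence polarization.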
Rango dissoc inh: inhibition of RanGTP-driven Rango-importin beta dissociation. Biochemical FRET Rango-importin beta, RanGTP-induced dissociation. O95149+P62826. actives 0.071% (n = 340,000). Potency, µM (highest dose often 46.1 µM); calls by dose curve; note: nearly all actives have a fitted effect of over 45% in size
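Rango (0.1 uM)–importin beta (0.25 uM) complex; RanGTP-RCC1 trigger; 45 min RT; CFP/YFP FRET read.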
KAT2A inh: blocks human GCN5L2 histone acetyltransferase. Q92830. GCN5L2 HAT assay, ThioGlo1 CoA-SH fluorescence. Potency, µM (highest dose often 58.9 µM), usual class: inhibitors. actives 0.21% (n = 390,000). AID 504327
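qHTS, 1536-well. 20nM enzyme, pH 7.5 HEPES/EDTA/Tween-20 buffer; 15 min compound preinc., RT. Start: 75uM H3(1-25), 70uM AcCoA, 50uM ThioGlo1. Read Ex340/Em540 at t=0 (autofluorescence flag) and t=20 min.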
PI5P4Ka inh: PI5P4K alpha (human) kinase inhibition; P48426; PI5P4Kalpha enzyme, ADP-Glo luminescence, 60 min; active compounds read low; max response, %; actives 1.2% (n = 330,000); active = max response of -50% or lower; inconclusive = between -30% and -50%; inactive = -30% or higher; note: value at the top dose of about 77 µM
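Single end-point luminescence (ADP-Glo) quantified ADP from PI5P4Kalpha turnover; ATP 5 microM final, 1 h at RT, 0.1% CHAPS and 0.28 mM EGTA in HEPES pH 7.4.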
A number is an active result. Sampled rows, rich in hits. Any-hit rate of the full collection: about 3.6%. Unless noted, calls come from the whole dose curve; as a rule, active = well fitted curve in the direction sought with a large enough effect; inconclusive = small, poorly fitted or top-dose-only effect, or another doubt; inactive = no such curve, though single readings can be large; an effect the other way counts as inactive or inconclusive.

What do the screens show for `O=C(OCC(=O)N1CCCC1)c1ccc(Cl)c([N+](=O)[O-])c1`?
Rango-impB inh: inactive; PLK1 PBD block: inactive; VDR inh: inactive; Rango dissoc inh: inactive; KAT2A inh: inactive; PI5P4Ka inh: inactive

What do the screens show for `CCCc1c2c(cc3c(=O)cc(C(=O)OCC)oc13)CCCC2`?
Rango-impB inh: inactive; PLK1 PBD block: 21µM; VDR inh: inconclusive; Rango dissoc inh: inactive; KAT2A inh: inactive; PI5P4Ka inh: inactive

How did C/C(=N/NC(=O)c1cc2ccccc2cc1O)c1ccco1 do in these assays?
Rango-impB inh: inconclusive; PLK1 PBD block: inactive; VDR inh: inactive; Rango dissoc inh: inactive; KAT2A inh: inconclusive; PI5P4Ka inh: -65

How did O=S(=O)(CCN1CCCCC1)Oc1ccc(Cl)cc1Cl do in these assays?
Rango-impB inh: inactive; PLK1 PBD block: 12µM; VDR inh: inactive; Rango dissoc inh: inactive; KAT2A inh: inactive; PI5P4Ka inh: inactive

How did O=C(Nc1ccc(N2CCCC2)cc1)c1cccc(-c2cc3ccccc3oc2=O)c1 do in these assays?
Rango-impB inh: inactive; PLK1 PBD block: 2.7µM; VDR inh: inconclusive; Rango dissoc inh: inactive; KAT2A inh: inactive; PI5P4Ka inh: inconclusive

Results for COc1ccc(CCC(=O)NC2CC(=O)N(c3ccc(F)cc3)C2)cc1 (stereo not drawn) ?
VDR inh: inactive; KAT2A inh: inactive

What do the screens show for `CCOC(=O)C1(Cc2ccccc2)CCCN(C(=O)c2cnn(CC)c2)C1` (stereo not drawn)?
Rango-impB inh: inactive; PLK1 PBD block: 23.8µM; VDR inh: inactive; Rango dissoc inh: inactive; KAT2A inh: inactive; PI5P4Ka inh: inactive

Results for c1ccc(-c2cn3nc(-c4ccccc4)c(-c4ccccc4)nc3n2)cc1 ?
Rango-impB inh: inconclusive; PLK1 PBD block: 26.7µM; VDR inh: inactive; Rango dissoc inh: inconclusive; KAT2A inh: inconclusive

Results for CC(C)C1=Nc2cccc3cccc(c23)N1 ?
Rango-impB inh: inactive; PLK1 PBD block: 9.47µM; VDR inh: inactive; Rango dissoc inh: inactive; KAT2A inh: inactive; PI5P4Ka inh: inactive

What do the screens show for `CC(Sc1nnc(C(F)(F)F)n1C)C(=O)Nc1ccc(N2CCOCC2)cc1` (stereo not drawn)?
Rango-impB inh: inactive; PLK1 PBD block: inactive; VDR inh: inactive; Rango dissoc inh: inactive; KAT2A inh: inactive; PI5P4Ka inh: inactive

Results for COc1ccc(N=C2C(=O)Nc3ccccc32)cc1 ?
Rango-impB inh: inactive; PLK1 PBD block: inactive; VDR inh: inactive; Rango dissoc inh: inactive; KAT2A inh: inactive

How did Cc1cc(Cl)ccc1OCC(=O)N(Cc1sccc1C)C1CCS(=O)(=O)C1 (stereo not drawn) do in these assays?
VDR inh: inactive; KAT2A inh: inactive

Results for CCNc1nc(NC(C)C)nc(Oc2ccc(/C=N/O)cc2)n1 ?
Rango-impB inh: inactive; PLK1 PBD block: 4.74µM; VDR inh: inactive; Rango dissoc inh: inactive; KAT2A inh: inactive; PI5P4Ka inh: inactive

What do the screens show for `COC(=O)c1ccccc1N=C(SC)N(C)C`?
Rango-impB inh: inactive; PLK1 PBD block: 30µM; VDR inh: inconclusive; Rango dissoc inh: inactive; KAT2A inh: inactive; PI5P4Ka inh: inactive

How did O=C(Cc1ccc(Cl)cc1)NN1C(=O)c2ccccc2C1=O do in these assays?
Rango-impB inh: inactive; PLK1 PBD block: 27µM; VDR inh: inactive; Rango dissoc inh: inactive; KAT2A inh: inactive; PI5P4Ka inh: inactive

Results for CCOc1cccc(C2c3[nH]c4ccccc4c3CCN2C(=O)Cc2cccc(OCC)c2OCC)c1 (stereo not drawn) ?
VDR inh: inactive; KAT2A inh: inactive

How did CC(C)CCNC(=O)c1ccc2c(c1)N(Cc1ccccc1F)C(=O)c1ccccc1S2=O (stereo not drawn) do in these assays?
VDR inh: inactive; KAT2A inh: inactive

What do the screens show for `c1coc(-c2nnc(-c3ccco3)nn2)c1`?
Rango-impB inh: inconclusive; PLK1 PBD block: inactive; VDR inh: 89.1µM; Rango dissoc inh: inactive; KAT2A inh: inactive; PI5P4Ka inh: -79.3

Results for CCc1nnc(NS(=O)(=O)c2ccc(NC(=S)NC(=O)/C=C/c3ccc([N+](=O)[O-])cc3)cc2)s1 ?
Rango-impB inh: inactive; PLK1 PBD block: inactive; VDR inh: inactive; Rango dissoc inh: inactive; KAT2A inh: inconclusive; PI5P4Ka inh: inactive

Results for CC(C)(Oc1ccc(Br)cc1)C(=O)Nc1cc(-c2nc3ccccc3[nH]2)ccc1Cl ?
VDR inh: inactive; KAT2A inh: inactive

How did O=C(NN1C(=O)/C(=C/C=C/c2ccccc2)SC1=S)c1ccncc1 do in these assays?
Rango-impB inh: inactive; PLK1 PBD block: inconclusive; VDR inh: inconclusive; Rango dissoc inh: inactive; KAT2A inh: inactive; PI5P4Ka inh: inactive

Results for CCC1Oc2ccccc2N(CC(=O)NCc2ccc(C)cc2)C1=O (stereo not drawn) ?
VDR inh: inactive; KAT2A inh: inactive

How did COc1ccc(/C=C2\C(=O)NC(=O)c3ccccc32)cc1OC do in these assays?
Rango-impB inh: inactive; PLK1 PBD block: 4.7µM; VDR inh: inconclusive; Rango dissoc inh: inactive; PI5P4Ka inh: inactive

Results for CC(c1ccccc1)n1c(S(=O)(=O)O)nc2ccccc21 (stereo not drawn) ?
Rango-impB inh: inactive; PLK1 PBD block: inactive; VDR inh: inactive; Rango dissoc inh: inactive; KAT2A inh: inactive; PI5P4Ka inh: -67

What do the screens show for `COc1ccc(NC(=S)Nc2ccc3nsnc3c2)cc1`?
Rango-impB inh: inactive; PLK1 PBD block: 13µM; VDR inh: 89µM; Rango dissoc inh: inconclusive; KAT2A inh: inactive; PI5P4Ka inh: inactive

How did CC1C(=O)N(Cc2cn(CCC3OCCO3)nn2)CCS(=O)(=O)N1Cc1ccc(-c2ccncc2)cc1 (stereo not drawn) do in these assays?
PLK1 PBD block: inactive; PI5P4Ka inh: inactive

How did CCC(=O)Nc1nnc(S(=O)(=O)N(C)Cc2ccco2)s1 do in these assays?
Rango-impB inh: inactive; PLK1 PBD block: 27µM; VDR inh: inconclusive; Rango dissoc inh: inactive; KAT2A inh: inactive; PI5P4Ka inh: inactive

Results for CCC(CC)c1nnc(NC(=O)C2CC(=O)N(CCc3ccc(F)cc3)C2)s1 (stereo not drawn) ?
Rango-impB inh: inactive; PLK1 PBD block: 24µM; VDR inh: 79µM; Rango dissoc inh: inactive; KAT2A inh: inactive; PI5P4Ka inh: inactive

Results for COC1=C(N)C(=O)c2nc(-c3nc(C(=O)O)c(C)c(-c4ccc(OC)c(OC)c4O)c3N)ccc2C1=O ?
Rango-impB inh: inconclusive; PLK1 PBD block: inactive; VDR inh: 14.1µM; Rango dissoc inh: inconclusive; KAT2A inh: inactive; PI5P4Ka inh: inactive

What do the screens show for `COC(=O)CC1Oc2ccc(C)cc2-n2cc(-c3ccc(C)cc3)nc21` (stereo not drawn)?
VDR inh: inactive; KAT2A inh: inactive
